Activity calls are given as the source filed them. The calls were made as follows: active = hit-call score of the fitted dose curve at least 0.9, where 1 is the maximum; inactive = score below 0.9.
What was measured:
[1] = ATG_CRE_CIS: Attagene CIS-FACTORIAL HepG2 Assay for human cAMP Responsive Element (CRE) binding protein 3 (AID 2282926); conditions: HepG2 CRE cis-reporter, Attagene multiplexed mRNA; actives raise or lower the signal
In short: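 HepG2 cells transiently transfected with cis-element-driven multiple reporter transcription units; CRE reporter mRNA measured 24 h after dosing by RT-PCR, 6-FAM labelling, HpaI digestion and capillary electrophoresis. Bidirectional fit versus DMSO baseline.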

[2] = target: CCAAT/enhancer-binding protein beta (Homo sapiens) (UniProt P17676); assay: ATG_C_EBP_CIS: Attagene CIS-FACTORIAL HepG2 Assay for human CCAAT/Enhancer Binding Protein (C/EBP) beta (AID 2282927); conditions: HepG2 Attagene cis-factorial transcription factor reporter; actives raise or lower the signal
In short: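 Following a 24 h incubation with test chemical, transfected HepG2 cells yielded RNA whose reporter transcripts were quantified by RT-PCR and fluorescent capillary electrophoresis, with DMSO serving as baseline for bidirectional fitting.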

[3] = ATG_CMV_CIS: Attagene CIS-FACTORIAL HepG2 Assay for human CMV (Internal Marker) (AID 2282928); conditions: HepG2 CMV promoter reporter, transcription factor profiling; actives raise or lower the signal;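 also: endpoint acts as a background internal control marker rather than a target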
In short: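 CMV internal-marker background readout in transiently transfected HepG2 cells bearing cis-regulated reporter units. Reporter mRNA is measured 24 h after dosing by RT-PCR and capillary electrophoresis, with bidirectional fitting against DMSO.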

[4] = ATG_DR4_LXR_CIS: Attagene CIS-FACTORIAL HepG2 Assay for human Liver X Receptor (LXR), DR4 submotif (AID 2282929); conditions: HepG2 Attagene DR4 cis-reporter, mRNA transcription; actives raise or lower the signal
In short: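 Total RNA from 24 h-treated, MRTU-transfected HepG2 cells underwent reverse transcription, PCR, fluorescent primer extension and restriction digestion before capillary electrophoresis. Both increases and decreases in reporter signal were fitted against DMSO.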

[5] = target: Aryl hydrocarbon receptor (Homo sapiens) (UniProt P35869); assay: ATG_Ahr_CIS: Attagene CIS-FACTORIAL HepG2 Assay for human Aryl Hydrocarbon Receptor (Ahr) (AID 2282930); conditions: HepG2 AhR cis-factorial reporter transcription; actives raise or lower the signal
In short: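 Values derive from bidirectional fitting against DMSO negative control. Underlying signal: cis-element reporter mRNA in transiently transfected HepG2, harvested 24 h post-dose and measured by RT-PCR plus capillary electrophoresis.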

[6] = ATG_AP_2_CIS: Attagene CIS-FACTORIAL HepG2 Assay for human Activator Protein 2 (AP-2) (AID 2282932); conditions: HepG2 AP-2 cis-reporter, Attagene transcription factor profiling; actives raise or lower the signal
In short: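 HepG2 cells were transiently transfected with multiple cis-promoter reporter transcription units and dosed for 24 h. Reporter mRNA was measured by RT-PCR with capillary electrophoresis fluorescence; bidirectional fits relative to DMSO baseline.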

[7] = ATG_BRE_CIS: Attagene CIS-FACTORIAL HepG2 Assay for human Bone Morphogenetic Protein (BMP) Response Element (BRE) (AID 2282933); conditions: HepG2 BMP response element reporter, Attagene transcription factor profiling; actives raise or lower the signal
In short: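 After a 24 h chemical treatment, transiently transfected HepG2 cells were lysed for RNA; reporter transcripts were quantified by fluorescent RT-PCR and capillary electrophoresis, normalised to DMSO.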

[8] = target: Transcription factor E2F1 (Homo sapiens) (UniProt Q01094); assay: ATG_E2F_CIS: Attagene CIS-FACTORIAL HepG2 Assay for human E2F Transcription Factor 1 (AID 2282935); conditions: HepG2 Attagene cis-reporter, E2F reporter RNA transcripts; actives raise or lower the signal
In short: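 HepG2 cells transiently transfected with multiplexed cis-element reporter units, dosed for 24 h. Reporter mRNA measured by RT-PCR, 6-FAM primer-extension labeling, HpaI digestion and capillary electrophoresis; bidirectional fit versus DMSO baseline.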

[9] = ATG_E_Box_CIS: Attagene CIS-FACTORIAL HepG2 Assay for human Enhancer Box (E-box) (AID 2282936); conditions: HepG2 E-box cis-reporter transcription, actives raise or lower the signal
In short: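 HepG2 cells transiently transfected with multiplexed cis-element reporter units sensing endogenous transcription factor activity; 24 h compound exposure. Reporter mRNA measured by RT-PCR, 6-FAM primer extension, HpaI digestion and capillary electrophoresis; bidirectional fit versus DMSO.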

[10] = ATG_M_61_CIS: Attagene CIS-FACTORIAL HepG2 Assay for M61 Transcription Factor (Internal Marker) (AID 2282937); conditions: HepG2 Attagene CIS-FACTORIAL M61 internal marker reporter; actives raise or lower the signal
In short: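 Transfect HepG2 with MRTUs; dose 24 h; isolate RNA; reverse-transcribe with DNase I treatment; PCR-amplify, FAM-label and cut with HpaI for 2 h at 37 C; resolve by CE. Bidirectional fitting against DMSO.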

[11] = ATG_EGR_CIS: Attagene CIS-FACTORIAL HepG2 Assay for human Early Growth Response 1 (EGR1) (AID 2282938); conditions: HepG2 Attagene CIS-FACTORIAL EGR reporter mRNA; actives raise or lower the signal
In short: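 After a 24 h treatment of transiently transfected HepG2 cells, total RNA was reverse-transcribed and reporter sequences PCR-amplified, labelled and run on capillary electrophoresis. Reporters sit under cis-regulatory promoters sensing endogenous factors.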

[12] = ATG_M_19_CIS: Attagene CIS-FACTORIAL HepG2 Assay for M19 Transcription Factor (Internal Marker) (AID 2282939); conditions: HepG2 Attagene CIS-FACTORIAL M19 internal marker reporter; actives raise or lower the signal
In short: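 In this multiplexed cell assay, transiently transfected HepG2 reporter units report endogenous transcription-factor activity; after 24 hours of treatment, labelled reporter cDNA fragments are quantified by capillary electrophoresis and fitted bidirectionally against DMSO.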

[13] = ATG_ERE_CIS: Attagene CIS-FACTORIAL HepG2 Assay for Estrogen Response Element (ERE) (AID 2282940); conditions: HepG2 ERE cis-reporter, Attagene RNA transcript; actives raise or lower the signal
In short: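 Measuring endogenous transcription factor output, the assay doses transfected HepG2 cells for 24 hours and quantifies reporter transcripts by fluorescent RT-PCR and capillary electrophoresis, with DMSO as baseline.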

[14] = ATG_Ets_CIS: Attagene CIS-FACTORIAL HepG2 Assay for human Erythroblast Transformation Specific (ETS) (AID 2282941); conditions: HepG2 ETS cis-reporter transcription, actives raise or lower the signal
In short: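 HepG2 cells transfected with multiple cis-regulated reporter units measuring endogenous ETS-driven transcription, 24 h after dosing. Reporter mRNA quantified by RT-PCR with capillary electrophoresis; bidirectional fit relative to DMSO.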

[15] = target: Hepatocyte nuclear factor 3-beta (Homo sapiens) (UniProt Q9Y261); assay: ATG_FoxA2_CIS: Attagene CIS-FACTORIAL HepG2 Assay for human Forkhead box A2 (FOXA2) (AID 2282942); conditions: HepG2 cis-reporter transcription factor activity, 24 h; actives raise or lower the signal
In short: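 24 h dosing of HepG2 bearing cis-reporter constructs; mRNA readout by RT-PCR/CE fluorescence; bidirectional fit, DMSO baseline.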

[16] = ATG_FoxO_CIS: Attagene CIS-FACTORIAL HepG2 Assay for human Forkhead box O (FoxO) (AID 2282943); conditions: HepG2 Attagene cis-reporter, FoxO element, mRNA; actives raise or lower the signal
In short: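 Values reflect reporter mRNA induction or loss in HepG2 cells 24 h post-dosing, fitted bidirectionally with DMSO as negative control and baseline. Detection used RT-PCR and fluorescence capillary electrophoresis.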

[17] = ATG_GATA_CIS: Attagene CIS-FACTORIAL HepG2 Assay for human GATA Binding Protein (AID 2282944); conditions: HepG2 GATA cis-element reporter, Attagene multiplex mRNA; actives raise or lower the signal
In short: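 Measures endogenous transcription factor-driven reporter mRNA in HepG2 cells transiently carrying cis-regulated constructs. 24 h dosing; RNA via oligo(dT) reverse transcription, PCR, HpaI digestion, capillary electrophoresis; fitted relative to DMSO.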

[18] = ATG_AP_1_CIS: Attagene CIS-FACTORIAL HepG2 Assay for human Activator Protein 1 (AP-1) (AID 2282931); conditions: HepG2 Attagene cis-factorial AP-1 reporter mRNA; actives raise or lower the signal
In short: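 HepG2, transient cis-reporter transfection; 24 h; readout RT-PCR/CE fluorescence; DMSO baseline, gain and loss fitted.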

[19] = target: Retinoic acid receptor alpha (Homo sapiens) (UniProt P10276); assay: ATG_DR5_RAR_CIS: Attagene CIS-FACTORIAL HepG2 Assay for human Retinoic Acid Receptor Alpha (RARE), DR5 submotif (AID 2282934); conditions: HepG2 Attagene cis-factorial RARE DR5 reporter, mRNA; actives raise or lower the signal
In short: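 Endpoint fitted in both directions relative to DMSO as negative control. It reflects DR5 cis-element reporter mRNA induction in transiently transfected HepG2 cells, measured 24 h after dosing through RT-PCR and fluorescent capillary electrophoresis.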

Chain of CCAAT/enhancer-binding protein beta (Homo sapiens) (P17676 whole entry, looked up): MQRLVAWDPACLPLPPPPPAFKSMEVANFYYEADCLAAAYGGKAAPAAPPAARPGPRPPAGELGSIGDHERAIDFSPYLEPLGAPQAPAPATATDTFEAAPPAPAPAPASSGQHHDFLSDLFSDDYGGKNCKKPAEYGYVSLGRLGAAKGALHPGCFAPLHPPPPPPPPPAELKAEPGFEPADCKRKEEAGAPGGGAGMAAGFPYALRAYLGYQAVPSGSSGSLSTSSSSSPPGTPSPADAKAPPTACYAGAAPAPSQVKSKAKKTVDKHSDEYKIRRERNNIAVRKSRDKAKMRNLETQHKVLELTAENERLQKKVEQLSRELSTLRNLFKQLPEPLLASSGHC
Chain of Hepatocyte nuclear factor 3-beta (Homo sapiens) (Q9Y261 whole entry, looked up): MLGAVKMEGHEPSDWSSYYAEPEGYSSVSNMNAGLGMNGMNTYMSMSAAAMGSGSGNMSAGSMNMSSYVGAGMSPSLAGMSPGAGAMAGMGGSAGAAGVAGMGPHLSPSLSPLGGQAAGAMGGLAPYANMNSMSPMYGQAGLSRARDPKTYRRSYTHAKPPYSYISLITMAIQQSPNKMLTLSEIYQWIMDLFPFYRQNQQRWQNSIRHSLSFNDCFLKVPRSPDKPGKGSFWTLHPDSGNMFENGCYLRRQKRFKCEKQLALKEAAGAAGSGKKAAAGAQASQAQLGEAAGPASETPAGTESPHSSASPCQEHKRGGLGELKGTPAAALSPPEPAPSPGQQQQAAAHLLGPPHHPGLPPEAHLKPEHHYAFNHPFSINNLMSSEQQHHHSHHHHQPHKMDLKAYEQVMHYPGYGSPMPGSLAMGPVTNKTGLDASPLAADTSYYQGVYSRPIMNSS
Chain of Transcription factor E2F1 (Homo sapiens) (Q01094 whole entry, looked up): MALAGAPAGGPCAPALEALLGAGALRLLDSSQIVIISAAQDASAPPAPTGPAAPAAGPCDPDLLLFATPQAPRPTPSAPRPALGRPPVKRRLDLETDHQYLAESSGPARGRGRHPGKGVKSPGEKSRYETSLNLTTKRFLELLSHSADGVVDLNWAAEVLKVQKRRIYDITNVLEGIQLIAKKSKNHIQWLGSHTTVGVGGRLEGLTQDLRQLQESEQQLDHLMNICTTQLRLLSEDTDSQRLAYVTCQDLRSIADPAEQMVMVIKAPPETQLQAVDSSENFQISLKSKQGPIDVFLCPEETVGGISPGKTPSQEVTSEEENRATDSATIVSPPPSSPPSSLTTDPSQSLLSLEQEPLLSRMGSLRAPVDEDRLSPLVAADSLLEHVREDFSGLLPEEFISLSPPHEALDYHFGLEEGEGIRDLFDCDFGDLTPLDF
Chain of Retinoic acid receptor alpha (Homo sapiens) (P10276 whole entry, looked up): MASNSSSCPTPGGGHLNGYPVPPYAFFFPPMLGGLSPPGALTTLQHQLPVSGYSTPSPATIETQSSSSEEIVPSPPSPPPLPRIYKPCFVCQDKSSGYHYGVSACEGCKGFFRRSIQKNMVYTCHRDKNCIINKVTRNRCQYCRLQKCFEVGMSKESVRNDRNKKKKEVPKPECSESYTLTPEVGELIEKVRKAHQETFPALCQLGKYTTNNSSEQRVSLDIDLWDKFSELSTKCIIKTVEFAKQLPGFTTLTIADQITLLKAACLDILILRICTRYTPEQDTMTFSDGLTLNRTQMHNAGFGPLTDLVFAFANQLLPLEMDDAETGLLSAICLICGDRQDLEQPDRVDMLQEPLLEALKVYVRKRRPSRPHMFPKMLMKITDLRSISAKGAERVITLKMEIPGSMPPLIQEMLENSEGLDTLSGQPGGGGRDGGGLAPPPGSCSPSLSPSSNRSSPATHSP
Chain of Aryl hydrocarbon receptor (Homo sapiens) (P35869 whole entry, looked up): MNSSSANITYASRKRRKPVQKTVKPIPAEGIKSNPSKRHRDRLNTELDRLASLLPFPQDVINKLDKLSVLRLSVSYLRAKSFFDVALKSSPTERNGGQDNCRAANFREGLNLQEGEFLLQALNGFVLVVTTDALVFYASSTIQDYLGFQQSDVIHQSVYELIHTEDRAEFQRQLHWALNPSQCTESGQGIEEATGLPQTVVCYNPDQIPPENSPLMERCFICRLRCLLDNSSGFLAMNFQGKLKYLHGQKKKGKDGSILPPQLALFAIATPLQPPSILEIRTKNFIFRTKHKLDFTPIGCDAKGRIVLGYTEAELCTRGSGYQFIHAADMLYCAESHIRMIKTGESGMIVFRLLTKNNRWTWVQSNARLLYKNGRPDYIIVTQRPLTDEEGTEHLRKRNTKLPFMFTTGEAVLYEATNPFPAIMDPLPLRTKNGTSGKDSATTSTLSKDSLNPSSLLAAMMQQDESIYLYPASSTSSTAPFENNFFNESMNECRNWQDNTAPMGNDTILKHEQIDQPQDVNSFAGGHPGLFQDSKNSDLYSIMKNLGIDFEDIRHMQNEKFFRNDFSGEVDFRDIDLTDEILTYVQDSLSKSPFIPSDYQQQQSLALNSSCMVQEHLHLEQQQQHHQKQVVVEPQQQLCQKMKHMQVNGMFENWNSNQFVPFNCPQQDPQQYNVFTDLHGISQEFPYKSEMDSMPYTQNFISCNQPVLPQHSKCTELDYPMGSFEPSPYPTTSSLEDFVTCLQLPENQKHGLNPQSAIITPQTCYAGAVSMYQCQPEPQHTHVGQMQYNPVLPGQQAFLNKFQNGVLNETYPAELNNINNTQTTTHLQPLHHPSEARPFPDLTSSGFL

| Structure (SMILES) | outcome [1] | outcome [2] | outcome [3] | outcome [4] | outcome [5] | outcome [6] | outcome [7] | outcome [8] | outcome [9] | outcome [10] | outcome [11] | outcome [12] | AC50 [13] | outcome [14] | outcome [15] | outcome [16] | outcome [17] | outcome [18] | outcome [19] | outcome [13] |
| --- | --- | --- | --- | --- | --- | --- | --- | --- | --- | --- | --- | --- | --- | --- | --- | --- | --- | --- | --- | --- |
| c1ccc(Cc2ccccc2)cc1 | inactive | inactive | inactive | inactive | inactive | inactive | inactive | inactive | inactive | inactive | inactive | inactive | 100 µM (active) | inactive | inactive | inactive | inactive |  |  |  |
| CC(=O)Nc1cc(S(=O)(=O)O)cc2cc(S(=O)(=O)O)c(N=Nc3ccccc3)c(O)c12 | inactive | inactive | inactive | inactive |  | inactive |  | inactive | inactive | inactive | inactive | inactive |  | inactive | inactive | inactive |  | inactive | inactive | inactive |
| CCCCCCCC(=O)N(C)C | inactive | inactive | inactive | inactive |  | inactive | inactive | inactive |  | inactive | inactive | inactive |  | inactive | inactive | inactive | inactive | inactive | inactive | inactive |
| Nc1ccn([C@H]2CC[C@@H](CO)O2)c(=O)n1 | inactive | inactive | inactive | inactive |  | inactive | inactive | inactive | inactive | inactive | inactive | inactive |  | inactive | inactive | inactive | inactive | inactive |  | inactive |
| C/C=C(\C)C(=O)OC/C=C(\C)CCC=C(C)C | inactive | inactive | inactive |  | inactive | inactive | inactive | inactive | inactive | inactive | inactive | inactive |  | inactive | inactive | inactive | inactive | inactive | inactive |  |
| C1=COCCC1 | inactive | inactive | inactive | inactive |  | inactive | inactive | inactive | inactive | inactive | inactive | inactive |  |  | inactive | inactive |  | inactive | inactive | inactive |
| O=C(O)c1ccccc1O | inactive | inactive | inactive | inactive |  | inactive |  | inactive | inactive | inactive | inactive | inactive |  | inactive | inactive | inactive | inactive | inactive | inactive | inactive |
| CCCCCC1CCC(=O)O1 (centres undefined) | inactive | inactive | inactive | inactive |  | inactive | inactive | inactive | inactive | inactive | inactive | inactive |  |  | inactive | inactive | inactive | inactive |  |  |
| CC1=CC[C@@H]2C[C@H]1C2(C)C | inactive | inactive | inactive | inactive |  |  | inactive | inactive | inactive | inactive | inactive | inactive |  | inactive | inactive | inactive | inactive | inactive | inactive | inactive |
